Assay results as given in PubChem BioAssay.

What follows are compounds tested against Alpha-bungarotoxin (Bungarus multicinctus) (UniProt P60615) (assay: alpha-bungarotoxin binders on microarray, profiling panel, artefact control for SMM control protein annotation, biochemical, small-molecule microarray, Alexa647 label, 635/667 nm fluorescence (AID 1117)). Conditions: alpha-BTX-A647 binding fluorescence, higher = more signal.
Alpha-bungarotoxin (Bungarus multicinctus), sequence (P60615 whole entry, looked up): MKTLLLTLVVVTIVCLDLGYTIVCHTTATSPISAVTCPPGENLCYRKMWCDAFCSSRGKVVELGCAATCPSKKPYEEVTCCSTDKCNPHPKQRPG
In the case of `[N-]=[N+]=NCc1ccccc1[C@H]1OC(c2ccc(OCCCO)cc2)=N[C@@]1(Cc1ccccc1N=[N+]=[N-])C(=O)N1CCOCC1`, the composite z-score is reported as 1.4.
For `CN(C)CCCCCCNC(=O)[C@@H]1C[C@@H]2C(=O)N[C@@H](CCCC[N+](C)(C)C)C(=O)N2[C@@H]1c1cccc(OCCO)c1`, the composite z-score was 0.217.
`CCCCC(=C=CC[C@@H](O)c1ccccc1OCCO)C[C@@H](O)c1ccccn1` was tested, and the composite z-score was 0.888.
Compound `CC1C2C(CCCO)=CC(C3C(=O)N(C(N)=O)C(=O)C23)N1Cc1cccc(OC(F)(F)F)c1` (configuration not stated) has a composite z-score of 1.32.
`C=CCC(OC(C)=O)[C@@H]1[C@@H](N(Cc2ccc(-c3ccccc3)cc2)C(=O)Cc2ccc(OC)cc2)c2cc(OCCCO)ccc2N1C(=O)c1ccc2ccccc2c1` (some centres not stated) was tested, and the composite z-score was 0.284.
With `COc1cc(Cc2cc3c(c(-c4ccccc4)n2)[Si](C(C)C)(C(C)C)OC3)cc(OC)c1OC` the composite z-score was 1.34.
`O=C1N(Cc2ccccc2)Cc2ccccc2C[C@@]12COC(c1ccc(OCCCO)cc1)=N2` was tested, and the composite z-score was 0.491.
